# Screening data: PubChem, National Center for Advancing Translational Sciences (NCATS)
# In the library only some 9.2% were active in any assay of this set; here they are far more common.
# FLuc modulator: inhibits or activates purified firefly luciferase, miR-21 counter-screen; P08659; purified FLuc, Km substrates, luminescence inhibition; Potency, µM (titrated, usually from 57.5 µM), most hits filed as inhibitors; actives 6.9% (n = 360,000); AID 588342; further: nearly all actives have a fitted effect of over 55% in size
# Target sequence (P08659 whole entry, looked up): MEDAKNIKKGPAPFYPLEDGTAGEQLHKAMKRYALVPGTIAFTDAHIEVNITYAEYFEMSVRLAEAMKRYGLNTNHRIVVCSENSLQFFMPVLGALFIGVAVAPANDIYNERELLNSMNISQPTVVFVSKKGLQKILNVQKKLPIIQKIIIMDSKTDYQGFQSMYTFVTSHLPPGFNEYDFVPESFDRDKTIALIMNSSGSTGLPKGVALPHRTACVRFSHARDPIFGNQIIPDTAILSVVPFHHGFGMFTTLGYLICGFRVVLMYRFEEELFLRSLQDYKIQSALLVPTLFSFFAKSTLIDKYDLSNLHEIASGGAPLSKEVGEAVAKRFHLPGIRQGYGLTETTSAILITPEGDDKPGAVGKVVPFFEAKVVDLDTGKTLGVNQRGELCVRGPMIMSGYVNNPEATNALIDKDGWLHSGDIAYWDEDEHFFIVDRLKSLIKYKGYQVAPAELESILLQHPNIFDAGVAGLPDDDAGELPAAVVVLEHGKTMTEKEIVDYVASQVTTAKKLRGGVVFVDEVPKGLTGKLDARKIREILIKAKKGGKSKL
#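 Biochemical qHTS of compounds, final roughly 60 µM downward over six points, against 10 nM purified firefly luciferase using Km concentrations of substrates (10 uM D-luciferin, 10 uM ATP) in Tris acetate pH 7.5 buffer; luminescence output.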
# Rab9 promoter act: activators of Rab9 promoter; Huh7 Rab9 promoter-luciferase reporter, luminescence, 24 h; actives 2.8% (n = 320,000); AID 485297; Potency, µM (highest dose often 9.22 µM), most hits filed as activators; further: nearly all actives have a fitted effect of over 60% in size
#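 Rab9 promoter-driven luciferase in stably transfected Huh7 cells; 1500 cells/well rested 2 h, exposed to compound in DMSO for 24 h at 37 °C, 5% CO2. Luminescence read 10 min after adding luciferase reagent at ambient temperature.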
# ELG1 genotox: inducers of genotoxicity in HEK293T ELG1-luciferase cells | HEK293T ELG1-luciferase reporter, luminescence, 16 h | Potency, µM (highest dose often 46 µM), most hits filed as activators | actives 1.3% (n = 330,000) | AID 504466; further: nearly all actives have a fitted effect of over 60% in size
#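 Step 1: seed 2,000 HEK293T ELG1-luciferase cells per well. Step 2: add compound or DMSO, incubate 16 hr at 37 °C. Step 3: ONE-Glo, 30 min at room temperature, read luminescence.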
# ELG1 DNA repair: inhibitors of ELG1-dependent DNA repair in HEK293T cells. HEK293T ELG1-luciferase reporter, luminescence, 16 h; DNA damage induced by 5-fluorouridine. Potency, µM (titrated, usually from 46.1 µM), hits mostly inhibitors. actives 2.3% (n = 330,000); further: nearly all actives have a fitted effect of over 55% in size
#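 In this reporter screen, reduction of luminescence relative to DMSO vehicle indicated activity. Compounds and 5-fluorouridine were added together to 2,000 cells per well, incubated for 16 hr at 37 °C, then developed with ONE-Glo.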
# SMN2 splice up: SMN2 splice variant enhancement; HEK293 SMN2-luciferase splicing reporter, luminescence, 30-36 h; Potency, µM (titrated, usually from 46.1 µM), hits mostly activators; actives 2.8% (n = 210,000); AID 1458; further: nearly all actives have a fitted effect of over 55% in size
#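 qHTS luciferase splicing reporter: luminescence rises when SMN2 exon 7 is included in transfected HEK293 cells. Compound exposure lasted 30-36 h at 37C, with 4.5 mM final sodium butyrate as control, followed by a ONE-Glo read.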
# NPC1 prom act: NPC1 promoter activation; actives 2.4% (n = 320,000); Potency, µM (titrated, usually from 9.22 µM), actives largely listed as activators; AID 485313; Huh7 NPC1 promoter luciferase reporter, 24 h; further: nearly all actives have a fitted effect of over 60% in size
#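 Readout is luciferase luminescence, reflecting NPC1 promoter activation in stably transfected Huh7 cells after 24 h compound exposure at 37 °C in reduced-serum medium with 10% FBS.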
# Numbers stand for hits; i = inactive; ? = inconclusive; nt = no result shown; [ ] = remark or other dose. The call rests on the fitted dose curve; in most records, active means well fitted curve in the direction sought with a large enough effect; inconclusive means small, poorly fitted or top-dose-only effect, or another doubt; inactive means no such curve, though single readings can be large; an effect the other way counts as inactive or inconclusive.
SMILES,FLuc modulator,Rab9 promoter act,ELG1 genotox,ELG1 DNA repair,SMN2 splice up,NPC1 prom act
CC(=O)c1ccc(NC(=O)C2(c3ccccc3)CC2(Cl)Cl)cc1 (stereo unspecified),26.9µM,?,?,?,nt,?
Cc1ccc(OCCCn2c(=O)sc3ccccc32)cc1,16.9µM,i,i,?,i,i
COc1cccc(-c2nc(CS(=O)(=O)CC(=O)Nc3ccccc3C)c(C)o2)c1,i,i,i,i,nt,i
Cc1ccc(N2CC(C(=O)OCC(=O)c3ccc([N+](=O)[O-])cc3)CC2=O)cc1 (stereo unspecified),i,i,i,i,nt,i
COc1ccc(OC)c(N(CC(=O)NC2CCCC2)S(=O)(=O)c2ccc(OC)c(OC)c2)c1,i,i,i,?,nt,i
CC(C)(C)C(=O)COC(=O)c1cc2ccccc2cc1O,6.7µM,i,?,?,?,i
CC(OC(=O)c1ccc(F)cc1)C(=O)Nc1nc(-c2cccc([N+](=O)[O-])c2)cs1 (stereo unspecified),i,i,i,?,i,i
Cc1cc(C(=O)COc2cccnc2[N+](=O)[O-])c(C)n1-c1ccccc1F,6µM,i,i,?,nt,i
CC1CCN(C(=O)COC(=O)c2cccc(NS(=O)(=O)c3ccccc3)c2)CC1,17µM,i,i,i,nt,i
O=C(Nc1ccc2c(c1)OCCO2)c1ccc(Br)o1,2.1µM,1.6µM,?,?,14µM,1.3µM
Cc1csc(N(C(=O)c2cccc(S(=O)(=O)N(C)C)c2)c2ccccc2)n1,i,i,i,14.6µM,i,i
O=C(c1cc2nc(-c3ccco3)cc(C(F)(F)F)n2n1)N1CCN(c2ccccc2)CC1,i,i,i,?,i,i
Cc1cn(C2CC(N=[N+]=[N-])C(CO)O2)c(=O)[nH]c1=O (stereo unspecified),nt,nt,nt,nt,i,nt
CN(CC(=O)Nc1cccc(S(=O)(=O)N2CCCC2)c1)CC(=O)Nc1ccc(Cl)c(C(F)(F)F)c1,i,i,i,15µM,nt,i
Cc1cc(NC(=O)Nc2ccc(Cl)c(Cl)c2)n(-c2ccccc2)n1,i,i,i,i,nt,i
CCN(CC)C(=O)CSc1nc(N)c(C(=O)Nc2ccc(OC)cc2)s1,24µM,i,i,?,i,i
O=C1c2ccccc2C(=O)N1CCOc1ccccc1Cl,i,i,i,i,nt,i
COc1cc(NC(=O)c2cc(C(C)C)on2)c(OC)cc1Cl,i,i,i,?,i,i
O=C(CNc1ccc(F)cc1Cl)Nc1cccc(S(=O)(=O)N2CCCCC2)c1,11µM,i,i,i,nt,i
CC1(C)Oc2ccc3ccc(=O)oc3c2/C(=C/NCCN/C=C2\C(=O)C(C)(C)Oc3ccc4ccc(=O)oc4c32)C1=O,i,i,i,8.2µM,i,i
COc1ccc(/C=N/NC(=O)CCn2c3ccccc3c3ccccc32)cc1O,11µM,i,i,i,i,i
Cc1ccccc1N/C(SCc1ccc(Cl)cc1)=C(/C#N)C(=O)NCc1ccco1,i,i,i,?,i,i
COc1ccccc1NC(=O)Nc1ccc(C(=O)N2CCCCC2)cc1,3.01µM,0.891µM,13µM,?,nt,?
O=C(Nc1ccc2c(c1)OCCO2)NC12CC3CC(CC(C3)C1)C2,6µM,1.3µM,?,?,22µM,2.5µM
Cc1ccc(S(=O)(=O)Nc2ccc(N3CCOCC3)nc2)cc1,i,i,i,i,i,i
SMILES,FLuc modulator,Rab9 promoter act,ELG1 genotox,ELG1 DNA repair,SMN2 splice up,NPC1 prom act
CCCc1ccc2oc(C(=O)N3CCC(COC)C3)c(C)c2c1 (stereo unspecified),12µM,2.8µM,?,?,nt,2.8µM
COCCSc1ccccc1C(=O)Nc1ccc(S(=O)(=O)N2CCOCC2)cc1,i,i,i,i,nt,i
CCOC(=O)c1sc2nc3c(SCC(=O)O)cc(C(=O)c4ccccc4O)cn3c(=O)c2c1C,2.39µM,i,i,i,i,i
O=C(Nc1ccc2c(c1)OCO2)c1cnc(Cl)c(Cl)c1,7.6µM,3.5µM,i,?,nt,?
CCOCCCNCc1cc(Cl)cc(Cl)c1OCC,i,i,i,i,i,i
Cc1cc(C)c(S(=O)(=O)Nc2ccc3oc(C)c(C(=O)OC(C)C)c3c2)cc1C,i,nt,nt,nt,i,nt
O=C(Cn1c(=O)n(-c2ccc(F)c(Cl)c2)c(=O)c2sc3ccccc3c21)NC1CCCC1,i,nt,nt,nt,i,nt
O=C(NC1CCSC1=O)c1ccccc1 (stereo unspecified),i,i,i,i,i,i
CCCCOc1ccc(NC(=O)CN2CCN(Cc3ccccc3)CC2)cc1,i,i,i,i,nt,i
c1ccc(NCC2OCc3ccccc3CO2)cc1,23.9µM,2.51µM,?,?,15.8µM,3.98µM
O=C(O)c1ccc(Nc2ncnc3scc(-c4ccccc4)c23)cc1,i,i,i,i,nt,i
Cn1ccnc1C1CCCCN1Cc1nc(-c2ccc3c(c2)OCO3)no1 (stereo unspecified),i,i,i,i,nt,i
CC1CCc2nc(NC(=O)CN3CCOCC3)sc2C1 (stereo unspecified),?,?,?,?,?,i
O=C(Cc1ccccc1)Nc1ccc(NC(=O)c2ccccc2)nc1,?,2.2µM,?,?,nt,2.8µM
COc1ccc(-c2cn3cc([N+](=O)[O-])ccc3n2)cc1OC,15.1µM,?,?,?,?,i
COc1ccc(Cl)cc1NC(=O)c1cc2c(=O)n3ccccc3nc2s1,i,nt,nt,nt,i,nt
Clc1ccc(-c2nnc(COc3ncnc4ccccc34)o2)cc1,?,i,i,?,i,i
Cc1cccc(-c2noc(CN(C(=O)c3c(-c4ccccc4Cl)noc3C)C(C)C)n2)c1,i,i,i,20.6µM,i,i
O=C(COc1ncnc2ccccc12)NC1CCCCC1,nt,nt,i,i,nt,nt
CN1CCN(CC(=O)Nc2nc3c(s2)CCCC3)CC1,i,i,i,?,nt,i
Cc1ccc(C(=O)c2coc3ccc(O)c(Cl)c23)cc1,19µM,i,?,?,i,i
C=CCOC(=O)C1=C(C)NC(SCC(=O)N(CC)CC)=C(C#N)C1c1ccco1 (stereo unspecified),i,i,i,8.2µM,i,i
O=C(Nc1ccc(-c2nc3ccccc3[nH]2)cc1)c1ccc2c(c1)OCO2,nt,?,i,?,i,i
COc1cccc(NC(=O)CN(c2ccccc2OC)S(=O)(=O)c2cccs2)c1,nt,i,i,21µM,nt,i
Cc1ccc(O)c(-c2cc(C(=O)Nc3ccc(S(=O)(=O)N4CC(C)OC(C)C4)cc3)[nH]n2)c1 (stereo unspecified),i,i,i,8.2µM,i,i
CCOC(=O)c1c(C)[nH]c(C)c1S(=O)(=O)NC(CC)CN1CCOCC1 (stereo unspecified),i,i,i,i,nt,i
CCn1c(SCC(=O)c2cccs2)nnc1-c1ccco1,21.3µM,i,i,?,i,i
CC(CCc1nc2ccccc2s1)(c1ccc(O)cc1)c1ccc(O)cc1,nt,nt,nt,nt,i[9.22 µM],nt
